Our source for the Potency, max response and outcome values is PubChem BioAssay (NCATS).

SMILES strings stand for the structures. Where “and” joins values, the source holds several entries; their conditions need not be identical. Equal entries are not always repeated. Inconclusive results are not listed. Calls of active or inactive are those of the source. Calls follow the shape of the dose curve; as a rule, active = well fitted curve in the direction sought with a large enough effect; inconclusive = small, poorly fitted or top-dose-only effect, or another doubt; inactive = no such curve, though single readings can be large; an effect the other way counts as inactive or inconclusive.

One experiment relates to CRL-7250. As to the kind of experiment: Cytotoxic Profiling of Annotated Libraries Using Quantitative High-Throughput Screening (AID 1296008). Also: nearly all actives have a fitted effect of over 60% in size. Also: potency is read from the fitted curve at half-maximal effect. As to max response: % is scaled to controls: 0 for no effect and ±100 for the full control effect. The following applies: Five cell lines viability, CellTiter-Glo ATP luminescence, 48-72 h; max response: stronger effect = lower value. A digest of the protocol:
(§1)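 Cells exposed to compounds for 48 or 72 hr at 37 degrees Celsius. Viability read as ATP-coupled luminescence with CellTiter-Glo after 10 min at room temperature.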
In general terms: ATP-based viability assays read luminescence as a measure of living cells.

The test system of a further experiment is HEK293. The experiment is described as above. The following applies: Five cell lines viability, CellTiter-Glo ATP luminescence, 48-72 h; max response: stronger effect = lower value. A digest of the protocol: as §1
Experiment [1] deals with HaCat. The description is as above. The following applies: Five cell lines viability, CellTiter-Glo ATP luminescence, 48-72 h; max response: stronger effect = lower value. The essentials:
as §1

In the next experiment the test system is KB-3-1. The description is as above. The following applies: Five cell lines viability, CellTiter-Glo ATP luminescence, 48-72 h; max response: stronger effect = lower value. The essentials: as §1
Experiment [2] has as its system NIH3T3. Described as above. The following applies: Five cell lines viability, CellTiter-Glo ATP luminescence, 48-72 h; max response: stronger effect = lower value. A digest of the protocol: as §1
A further experiment has as its system MCC-26. As to the kind of experiment: qHTS assay to identify novel small-molecules to repurpose for Merkel cell carcinoma treatment (AID 1296009). Also: nearly all actives have a fitted effect of over 60% in size. Also: potency is read from the fitted curve at half-maximal effect. The following applies: MCC and control cell lines, CellTiter-Glo viability, 72 h; series mostly up to 46 µM. A digest of the protocol:
(§2)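 Dose-response viability screen; 72 hr exposure at 37 degree celsius; CellTiter-Glo added, 10 min room temperature, luminescence read; RLUs scaled between no-cell and DMSO wells.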
(In general: In qHTS, concentration-response curves come from the screen itself.)

Another experiment concerns MKL-2. Described as above. The following applies: MCC and control cell lines, CellTiter-Glo viability, 72 h; series mostly up to 46 µM. A digest of the protocol: as §2
For another experiment, the system named is MCC-13. The description is as above. The following applies: MCC and control cell lines, CellTiter-Glo viability, 72 h; series mostly up to 46 µM. A digest of the protocol: as §2
In another experiment the test system is MKL-1. Described as above. The following applies: MCC and control cell lines, CellTiter-Glo viability, 72 h; series mostly up to 46 µM. A digest of the protocol:
as §2

A further experiment concerns UISO. The description is as above. The following applies: MCC and control cell lines, CellTiter-Glo viability, 72 h; series mostly up to 46 µM. A digest of the protocol:
as §2

Another experiment has as its system WaGa. Described as above. The following applies: MCC and control cell lines, CellTiter-Glo viability, 72 h; series mostly up to 46 µM. The essentials: as §2
The test system of the next experiment is C33A. As to the kind of experiment: Primary qHTS to identify gynecologic anti-cancer compounds using libraries of approved drugs and bioactive compounds (AID 1345084). Also: % is scaled to controls: 0 for no effect and ±100 for the full control effect; nearly all actives have a fitted effect of over 55% in size. The following applies: Gynecologic cancer cell panel viability, ATPlite luminescence, 48 h; series mostly up to 57.5 µM. The essentials:
(§3)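 Cells, 1,000 per well, were allowed to settle for 16 h at 37 C before compound addition. Five concentrations were tested for 48 h, and viability was read by ATPlite luminescence after 15 min at room temperature.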

Another experiment deals with CAOV3. The description is as above. The following applies: Gynecologic cancer cell panel viability, ATPlite luminescence, 48 h; series mostly up to 57.5 µM. A digest of the protocol: as §3
The next experiment relates to CASKI. The experiment is described as above. The following applies: Gynecologic cancer cell panel viability, ATPlite luminescence, 48 h; series mostly up to 57.5 µM. A digest of the protocol:
as §3

The test system of the next experiment is TAB113. Description: qHTS profiling for inhibitors of Plasmodium falciparum proliferation (AID 504749).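 Also: 0% = DMSO vehicle and full inhibition = artemisinin control; nearly all actives have a fitted effect of over 60% in size.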 The following applies: P. falciparum in erythrocytes, SYBR Green DNA, 72 h; series mostly up to 28.7 µM. The essentials: (§4)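 Each compound contacts P. falciparum-infected red blood cells for 72 h at 37 C; lysis buffer (Tris, EDTA, saponin, Triton X, SYBR Green I) is added and fluorescence measured next morning; values normalized to controls.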

A further experiment relates to TAB165. Described as above. The following applies: P. falciparum in erythrocytes, SYBR Green DNA, 72 h; series mostly up to 28.7 µM. A digest of the protocol: as §4
A further experiment relates to W2. The description is as above. The following applies: P. falciparum in erythrocytes, SYBR Green DNA, 72 h; series mostly up to 28.7 µM. The essentials:
as §4

The subject of experiment [3] is HACAT. As to the kind of experiment: qHTS assay to identify novel small-molecules to repurpose for Merkel cell carcinoma treatment (AID 1296009). Also: nearly all actives have a fitted effect of over 60% in size. Also: potency is read from the fitted curve at half-maximal effect. The following applies: MCC and control cell lines, CellTiter-Glo viability, 72 h; at 44.8 µM (top of the series) unless noted. The essentials: as §2
The test system of a further experiment is HEK293T. The description is as above. The following applies: MCC and control cell lines, CellTiter-Glo viability, 72 h; at 44.8 µM (top of the series). The essentials: as §2
For experiment [4], the system named is NIH3T3. The description is as above. The following applies: MCC and control cell lines, CellTiter-Glo viability, 72 h; at 44.8 µM (top of the series) unless noted. The essentials:
as §2

With `Cc1nc(N)sc1-c1ccnc(Nc2ccc(N3CCOCC3)cc2)n1`, the Potency in the experiment with CRL-7250 was 9.35 µM (active) and 5.17 µM (active); in the experiment with HEK293, 10.5 µM (active) and 7.31 µM (active); with HaCat [1], 18.7 µM (active) and 1.16 µM (active); with KB-3-1, 1.66 µM (active) and 1.64 µM (active); in the experiment on NIH3T3 [2] it was 11.8 µM (active) and 1.84 µM (active). Besides, the Potency result in the experiment on MCC-26 and in the experiment on MKL-2 was “inactive” each time.

With `COc1ccc2cccc(CCNC(C)=O)c2c1`, the max response was -2.32% (inactive) with CRL-7250; 4.38% (inactive) in the experiment with HEK293; -1.39% (inactive) in the experiment with HaCat [1]; 2.52% (inactive) with KB-3-1; -3.32% (inactive) with NIH3T3 [2]. The Potency entry with MCC-13, with MCC-26, in the experiment on MKL-1, with MKL-2, with UISO and with WaGa was “inactive” throughout. The Potency result in the experiment on C33A, in the experiment on CAOV3 and in the experiment with CASKI was “inactive” in each case.

For the compound `O=C(NCCN1CCOCC1)c1ccc(Cl)cc1`, the Potency entry in the experiment on TAB113, with TAB165, in the experiment with W2, in the experiment on MCC-13, in the experiment on MKL-1 and in the experiment with MKL-2 was “inactive” in each case. For the same compound, the Potency result in the experiment on UISO, in the experiment on WaGa, in the experiment with C33A, in the experiment with CAOV3 and with CASKI was “inactive” throughout. For the same compound, the max response with CRL-7250 was 0.679% (inactive); with HEK293 it was -0.241% (inactive); with HaCat [1], -12.4% (inactive); in the experiment with KB-3-1 it was 3.6% (inactive) and -22.2% (inactive); in the experiment on NIH3T3 [2], 4.53% (inactive).

`CN1[C@@H]2CCC[C@@H]1CC(NC(=O)c1nn(C)c3ccccc13)C2` (stereo partly drawn): the max response is -0.159% (inactive) in the experiment on CRL-7250; -2.4% (inactive) in the experiment with HEK293; -5.72% (inactive) in the experiment with HaCat [1]; 1.46% (inactive) in the experiment on KB-3-1; 0.235% (inactive) in the experiment with NIH3T3 [2]. Also, the Potency entry in the experiment with MCC-13, with MCC-26, in the experiment on MKL-1, with MKL-2, in the experiment with UISO and in the experiment with WaGa was “inactive” throughout.

On to `O=C1c2ccccc2-[n+]2ccc3c([nH]c4ccccc43)c21`, for which the Potency is 4.69 µM (active) in the experiment on CRL-7250; 2.64 µM (active) in the experiment on HEK293; 1.32 µM (active) in the experiment with HaCat [1]; 2.96 µM (active) with KB-3-1; 3.32 µM (active) in the experiment with MCC-13; 7.43 µM (active) with MCC-26. The Potency with MKL-1 is 1.05 µM (active); in the experiment on MKL-2, 3.32 µM (active); in the experiment with UISO, 0.662 µM (active); in the experiment with WaGa it was 2.35 µM (active).

Regarding `CO[C@H]1C[C@@H]2CC[C@@H](C)[C@@](O)(O2)C(=O)C(=O)N2CCCC[C@@H]2C(=O)O[C@H]([C@H](C)C[C@@H]2CC[C@H](OCCO)[C@H](OC)C2)CC(=O)[C@H](C)C=C(C)[C@@H](O)[C@@H](OC)C(=O)[C@H](C)C[C@H](C)C=CC=CC=C1C`, the max response was -75.3% (inactive) with CRL-7250 and -15.8% (inactive) in the experiment on HaCat [1]. Moreover, the Potency in the experiment with HEK293 is 0.0017 µM (active); in the experiment on NIH3T3 [2], 8.33 µM (active); with UISO, 0.833 µM (active). For the same compound, the Potency result in the experiment with MCC-13 and with MKL-2 was “inactive” each time.

Consider `O=C(O)c1ccc(-c2c[nH]c3ncc(-c4ccccc4)cc23)cc1C1CCCC1`, for which, in the experiment on CRL-7250, the max response is -5.06% (inactive). Also, the compound was called inactive with HEK293, in the experiment with HaCat [1], with KB-3-1, with HACAT [3] and in the experiment on HEK293T. In addition, the Potency entry in the experiment on MCC-13, with MCC-26, with MKL-1, in the experiment on UISO and in the experiment on WaGa was “inactive” throughout.

`C[C@H](NC(=O)c1sccc1OCc1ccc(Cl)cc1)c1ccccc1`: the Potency in the experiment on CRL-7250 is 29.6 µM (active); in the experiment on HEK293, 16.6 µM (active); with KB-3-1, 20.9 µM (active). In addition, the max response in the experiment with NIH3T3 [2] is -27.6% (inactive). Further, the Potency entry with MCC-13, with MCC-26 and in the experiment with MKL-1 was “inactive” in each case.

In the case of `CC1(C)Cc2c(sc(NC(=S)NC(=O)c3ccccc3)c2C(=O)O)CO1`, the compound was classed as inactive in the experiment on CRL-7250, in the experiment on HEK293, in the experiment on HaCat [1], in the experiment on KB-3-1, in the experiment on HACAT [3] and with HEK293T. For the same compound, the compound was called inactive in the experiment on NIH3T3 [4]. Besides, the Potency result in the experiment on MCC-13, with MCC-26, in the experiment on MKL-1, with UISO and in the experiment on WaGa was “inactive” throughout.

In the case of `Nc1ncnc2ccccc12`, the call in the experiment on CRL-7250, with HEK293, with KB-3-1 and in the experiment with HEK293T was inactive. Further, the max response with HaCat [1] was -14.1% (inactive). For the same compound, the Potency entry in the experiment with MCC-13, with MCC-26, in the experiment on MKL-1, in the experiment with MKL-2, in the experiment with UISO and in the experiment with WaGa was “inactive” in each case.

In the case of `CC(C)(C)c1ccc(C(O)CCCN2CCC(C(O)(c3ccccc3)c3ccccc3)CC2)cc1` (stereo not drawn), in the experiment with CRL-7250, the compound was classed as inactive. The max response in the experiment with HEK293 was -7.01% (inactive); in the experiment with HaCat [1], 1.94% (inactive); in the experiment with KB-3-1, -14.6% (inactive) and -4.64% (inactive). The Potency result with MCC-13, with MCC-26, with MKL-1, in the experiment with MKL-2, in the experiment with UISO and in the experiment on WaGa was “inactive” throughout. Also, the Potency entry with C33A, in the experiment on CAOV3 and in the experiment with CASKI was “inactive” each time.

With `C[C@]12CCC3c4ccc(O)cc4CCC3C1CCC2=O` (stereo partly drawn), the max response in the experiment with CRL-7250 was -16.8% (inactive); with HEK293, -11.3% (inactive); in the experiment on HaCat [1] it was -11.3% (inactive); in the experiment with KB-3-1 it was 7.4% (inactive). The Potency entry with MCC-13, in the experiment with MKL-1, in the experiment with MKL-2 and with WaGa was “inactive” in each case.

As to `Clc1ccc(-c2nc3sccn3c2C=NOCc2ccc(Cl)c(Cl)c2)cc1`, the max response in the experiment with CRL-7250 is -8.97% (inactive); with HEK293, -1.21% (inactive); in the experiment with KB-3-1, -5.79% (inactive). The compound was classed as inactive in the experiment on HaCat [1] and in the experiment with HACAT [3]. For the same compound, the Potency entry in the experiment on MCC-13, in the experiment with MKL-1, in the experiment with MKL-2, in the experiment on UISO and in the experiment with WaGa was “inactive” in each case.

For `N[C@H](CSC(c1ccccc1)(c1ccccc1)c1ccccc1)C(=O)O`, the max response in the experiment on CRL-7250 is -7.2% (inactive). The Potency with HEK293 was 9.35 µM (active); in the experiment on NIH3T3 [2], 26.4 µM (active). Moreover, the outcome in the experiment with HaCat [1] and with HACAT [3] was inactive. Further, in the experiment on MCC-26, the Potency entry was “inactive”.
